The results in this text go back to PubChem BioAssay AID489008 (National Center for Advancing Translational Sciences (NCATS), 2010).

Results filed as inconclusive are left out. Calls of active or inactive are those of the source. Calls come from the whole dose curve; as a rule, active = well fitted inhibition curve with a large enough effect; inconclusive = small, poorly fitted or top-dose-only effect; inactive = flat fitted curve, though single readings scatter.
Potency is the fitted concentration of half-maximal effect.

Sequence of Ferritin light chain (Equus caballus) (P02791 2-175 limits assumed): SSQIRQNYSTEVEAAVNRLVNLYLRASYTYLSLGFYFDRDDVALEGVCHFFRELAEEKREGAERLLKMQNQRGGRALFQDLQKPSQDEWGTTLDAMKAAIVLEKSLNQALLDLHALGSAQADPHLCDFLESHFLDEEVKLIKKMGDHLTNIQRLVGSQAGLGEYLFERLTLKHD

In the experiment the target is Ferritin light chain (Equus caballus) (UniProt P02791). The experiment in a line: Confirmation Assay for Identification of Novel General Anesthetics. Note: nearly all actives have a fitted effect of over 40% in size. Particulars: apoferritin 1-aminoanthracene fluorescence displacement. The procedure, abridged:
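Competitive displacement of profluorescent 1-aminoanthracene from 10 uM horse-spleen apoferritin in 50% saturated 1-AMA/PBS; 10 min RT, fluorescence Ex 380/Em 535. Normalized to free 1-AMA and complex; four-parameter Hill fit.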
For `Cc1cc(C)n2nc(CC(=O)NC3CCCCCC3)nc2n1`, the Potency is 8.91 µM (active).
In the case of `NC(=O)Nc1ccc(Oc2ncc(C(F)(F)F)cc2Cl)cc1` it was 7.08 µM (active); in that of `CCCCOC(=O)Nc1ccc(C)c(Cl)c1`, 17.8 µM (active).
In the case of `Oc1ccc(C(=S)N2CCCCCC2)cc1` it was 14.1 µM (active); in that of `O=C(Nc1ccc(Br)cc1)N1CCCCCCC1`, 6.31 µM (active); in that of `COc1cccc(CNc2ccc(C)c(Cl)c2)c1`, 11.2 µM (active).
On to `Nc1nc(C23CC4CC(CC(C4)C2)C3)cs1`, for which the Potency is 7.94 µM (active).
Regarding `Fc1ccc(CNc2ccc(CNc3ncn[nH]3)cc2)cc1`, the Potency is 17.8 µM (active).
The figure for `Cc1cc(OC(C)C)c2c(-c3ccccc3)cc(=O)oc2c1` is 35.5 µM (active); for `Fc1ccccc1CNc1ccc(Cl)cc1` it is 11.2 µM (active); for `O=C(NC1C2CC3CC(C2)CC1C3)c1ccc(Br)o1` (stereo not given) it is 11.2 µM (active).
As for `NS(=O)(=O)c1cccnc1Nc1cccc(C(F)(F)F)c1`, the Potency was 10 µM (active).
In the case of `N#Cc1ccccc1NCc1ccccc1` it was 11.2 µM (active); in that of `O=C(CN1N=C(c2ccccc2)CCC1=O)NCc1cccs1`, 17.8 µM (active).
Turning to `NCCOc1ccc(C2CCCCC2)cc1`, the Potency was 7.94 µM (active).
On to `CC1CCCCC1NC(=O)COC(=O)COc1ccccc1Cl` (stereo not given), for which the Potency was 17.8 µM (active).
Take `CC1CCCCN1S(=O)(=O)Cc1ccccc1Cl` (stereo not given): the Potency was 14.1 µM (active).
In the case of `CC(C)CCOc1ccc(C2N=C(N)Nc3nc4ccccc4n32)cc1` (stereo not given) it was 12.6 µM (active); in that of `CC1CCCC(NC(=O)COC(=O)CCc2ccccc2)C1C` (stereo not given), 25.1 µM (active).
The figure for `O=C(COc1ccc(F)c(Cl)c1)N1CCCCCCC1` is 35.5 µM (active).
